The source of these data is PubChem BioAssay (NCI).

The panel holds about 83,000 compounds, 20% with a hit somewhere; the sample as a whole holds those more often.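 Results are percent growth after 48 hours of single-concentration exposure. 100 means growth as in untreated cells, lower positive values show inhibition; negative values down to -100 show cell death.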 The source made the active and inactive calls. Rule for the calls: active = growth percent below 10; inactive = the rest.

This experiment relates to HL-60(TB) leukemia. In words: NCI-60 one-dose screen, 48 h (100 = growth as untreated, 0 = no growth, -100 = all killed). The following applies: 10 µM unless noted.
As for `Cc1nn(-c2ccccc2)c(-n2ccnc2)c1/C=N/Nc1nc(-c2ccc(Cl)c(Cl)c2)cs1`, the growth was 76.6% (inactive). Then `Cc1ccc(S(=O)(=O)n2cc(-c3csc(-c4cn(C)c5ncccc45)n3)c3ccccc32)cc1`, with 61.9% (inactive); and `CCCCCCCC/C=C/CCCCCCCC1=NC(C)(C)CN1CCO`, with -61.5% (active); and `O=C1/C=C/[C@@H](O)[C@@H]2C[C@@H](O)C[C@H]2/C=C/CCC[C@H](CCc2cccc3ccccc23)O1`, with -44.8% (active). `COc1cc2c3cc1Oc1c(OC)c(OC)cc4c1C(Cc1ccc(O)c(c1)Oc1ccc(cc1)CC3N(C)CC2)N(C)CC4` (configuration not stated): the growth is -32.4% (active). Turning to `CCCCc1c(CCC)c(=N)c2ccccc2n1C`, the growth was 77% (inactive). As for `CCN(CC)CCO/N=C1\CC(c2ccc(OC)c(OC)c2)Oc2ccccc21` (configuration not stated), the figure is 78.4% (inactive); as for `O=C(O)C(Cc1ccccc1)C(=O)O`, 107% (inactive); as for `COc1ccc(C2=C(c3ccccc3)c3ccc(OC(C)=O)cc3OC2(C)C)cc1`, -17.1% (active). Then `CCNC(=O)Oc1ccc(/C(=C(\C)c2ccc(Cl)cc2)c2ccc(OCCN3CCCCC3)cc2)cc1`, with 16.8% (inactive); and `Cc1sc2nc3c4ccccc4c(NCCCN(C)C)nn3c(=O)c2c1C`, with -71% (active); and `Cc1cc(C(C)(CC(C)C)c2ccc(O)c(C)c2)ccc1O`, with 106% (inactive). On to `CCCCCCCCCCCCCCCCCCOc1ccc(CC(=O)OCC[N+]2(C)CCCCC2)cc1`, for which the growth was 83.4% (inactive). Regarding `COc1ccc(-c2ccc(-c3ccc(C(=N)N)nc3)s2)cc1Cl`, the growth is -48.7% (active). As for `O=C1C[C@H](Sc2nc(-c3ccc(F)cc3)cc(C(F)(F)F)n2)[C@H]2CO[C@@H]1O2`, the figure is 46.9% (inactive); as for `COc1ccc(C2[C@@H](Cl)C(=O)N2c2cc(OC)c(OC)c(OC)c2)cc1Cl` (some centres not stated), -30.3% (active). Regarding `CCC12OC(COc3ccccc3)CN1CCN2c1ccccc1` (configuration not stated), the growth was 94.7% [100 µM] (inactive). Then `NC(=NCc1ccccc1)C(N=Nc1ccccc1)C(=O)NCc1ccccc1` (configuration not stated), with 72% (inactive); and `COc1ccc2c(N)ncc(C#Cc3cc(C(=O)Nc4ccc(CN5CCN(C)CC5)c(C(F)(F)F)c4)cnc3C)c2c1`, with 43.9% (inactive). In the case of `Cn1cc(-c2nc3c(F)cc4[nH]ncc4c3c3c2CCCC3)c(C(F)F)n1`, the growth was 10.8% (inactive). As to `COc1cnc2c(c1)C(=O)c1c-2n(CCCN2CCOCC2)c(=O)c2cc(Cl)ccc12`, the growth was -4.61% (active). Regarding `Cc1nc2ccc(-n3c(-c4ccc(Cl)cc4)nc4ccccc4c3=O)cc2n1Cc1ccccc1`, the growth was 78.2% (inactive). As for `CSc1nc(C)c(C(=O)CCN2CCN(c3ccccn3)CC2)s1`, the figure is 102% (inactive). In the case of `Clc1ccc(Oc2ccc(Nc3ncnc4onc(-c5ccccc5)c34)cc2)c(Cl)c1`, the growth is 100% (inactive). Turning to `COc1ccc2c(ccc[n+]2C)c1`, the growth is 132% (inactive). Turning to `C=C1C(=O)O[C@H]2[C@H]1CC/C(COC(=O)/C=C\C(=O)NCc1ccc(Cn3c(=O)sn(-c4ccc(OC)cc4)c3=O)cc1)=C\CC[C@@]1(C)O[C@@H]21`, the growth was -35.8% (active). As for `O=C1CCCCN1CCCCC#Cc1ccccc1C#Cc1ccccn1`, the figure is 78.2% (inactive).
